# Reference: PMC7862700, “An all-to-all approach to the identification of sequence-specific readers for epigenetic DNA modifications on cytosine”
# Assays:
# Assay in all cases: DAPPL (digital affinity profiling via proximity ligation, sequencing); 10 mM Tris-HCl pH 7.5, 50 mM NaCl, 1 mM DTT, 4% glycerol, room temperature, 30 min; GST-TFs on glutathione beads, 16-mer random dsDNA library, 0.1% formaldehyde crosslink after washing; high values mean tight binding
# Conditions in all cases: protein: recombinant; tags: N-terminal GST; dsDNA, one strand shown
# [1] = molecular target: T1, FLI1 (Homo sapiens, UniProt Q01543 1-452)
# T1 sequence: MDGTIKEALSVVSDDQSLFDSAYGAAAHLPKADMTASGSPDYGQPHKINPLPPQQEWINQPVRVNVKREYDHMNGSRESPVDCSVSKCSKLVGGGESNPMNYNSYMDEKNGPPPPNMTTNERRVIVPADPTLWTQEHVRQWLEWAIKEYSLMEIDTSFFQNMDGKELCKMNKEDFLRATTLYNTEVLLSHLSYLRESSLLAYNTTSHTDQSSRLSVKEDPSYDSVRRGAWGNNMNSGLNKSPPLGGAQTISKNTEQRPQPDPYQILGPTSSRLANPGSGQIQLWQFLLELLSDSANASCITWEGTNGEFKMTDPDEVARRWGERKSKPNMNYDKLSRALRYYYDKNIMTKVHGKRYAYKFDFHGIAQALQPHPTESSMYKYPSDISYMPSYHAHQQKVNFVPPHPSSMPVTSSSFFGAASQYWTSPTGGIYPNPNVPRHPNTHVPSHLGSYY
# How it was run: (§1)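 Pools were built from human transcription factors expressed in yeast as GST fusions, captured on glutathione beads and DNA-barcoded, along with a tag-only sample. Incubation with 200 nmole of a 16-mer random double-stranded DNA library lasted 30 min at room temperature in Tris/NaCl/DTT/glycerol buffer, and was followed by washing, 0.1% formaldehyde crosslinking, proximity ligation, PCR amplification and Illumina NextSeq500 sequencing. Binding signal is the quotient of each hexamer's read frequency for a factor and its frequency for the tag-only sample.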
# [2] = molecular target: T2, ELK1 (Homo sapiens, UniProt P19419 1-428)
# T2 sequence: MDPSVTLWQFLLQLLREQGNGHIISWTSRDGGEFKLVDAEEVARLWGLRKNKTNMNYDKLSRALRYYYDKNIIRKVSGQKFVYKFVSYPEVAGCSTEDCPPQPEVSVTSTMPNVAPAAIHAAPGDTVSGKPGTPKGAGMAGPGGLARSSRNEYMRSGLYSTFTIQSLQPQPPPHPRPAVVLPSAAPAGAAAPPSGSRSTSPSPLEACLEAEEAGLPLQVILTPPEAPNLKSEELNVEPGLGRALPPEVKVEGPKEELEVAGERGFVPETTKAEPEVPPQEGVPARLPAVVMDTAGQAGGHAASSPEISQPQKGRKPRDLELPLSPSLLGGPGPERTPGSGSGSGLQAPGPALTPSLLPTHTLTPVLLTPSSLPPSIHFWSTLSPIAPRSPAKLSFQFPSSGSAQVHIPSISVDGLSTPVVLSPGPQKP
# How it was run: as §1
# [3] = molecular target: T3, GABPA (Homo sapiens, UniProt Q06546 1-454)
# T3 sequence: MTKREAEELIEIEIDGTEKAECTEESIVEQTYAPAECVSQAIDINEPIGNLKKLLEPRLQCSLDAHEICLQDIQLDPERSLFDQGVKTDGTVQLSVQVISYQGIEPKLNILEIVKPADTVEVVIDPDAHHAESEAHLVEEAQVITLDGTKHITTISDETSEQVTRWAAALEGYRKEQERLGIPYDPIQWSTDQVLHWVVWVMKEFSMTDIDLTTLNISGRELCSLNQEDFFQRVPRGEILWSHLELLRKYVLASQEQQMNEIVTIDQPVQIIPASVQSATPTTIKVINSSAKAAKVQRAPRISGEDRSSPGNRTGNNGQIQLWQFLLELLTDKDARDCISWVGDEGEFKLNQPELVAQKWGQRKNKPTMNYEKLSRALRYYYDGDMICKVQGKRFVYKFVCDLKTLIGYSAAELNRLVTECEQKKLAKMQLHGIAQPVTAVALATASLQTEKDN
# How it was run: as §1
# [4] = molecular target: T4, ERG (Homo sapiens, UniProt P11308 1-479)
# T4 sequence: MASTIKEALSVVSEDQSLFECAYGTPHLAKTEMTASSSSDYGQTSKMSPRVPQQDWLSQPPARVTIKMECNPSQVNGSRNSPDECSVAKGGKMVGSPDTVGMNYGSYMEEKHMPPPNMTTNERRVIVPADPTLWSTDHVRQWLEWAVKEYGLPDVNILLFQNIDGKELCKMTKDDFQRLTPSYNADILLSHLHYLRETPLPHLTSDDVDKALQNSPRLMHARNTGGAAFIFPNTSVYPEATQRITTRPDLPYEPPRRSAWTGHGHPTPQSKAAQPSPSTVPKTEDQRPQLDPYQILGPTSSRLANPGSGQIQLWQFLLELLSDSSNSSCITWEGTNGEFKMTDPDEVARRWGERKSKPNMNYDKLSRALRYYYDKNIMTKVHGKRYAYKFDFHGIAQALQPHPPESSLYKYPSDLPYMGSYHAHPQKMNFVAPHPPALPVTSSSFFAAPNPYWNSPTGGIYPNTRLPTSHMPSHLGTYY
# How it was run: as §1
# [5] = molecular target: ELF1 (Homo sapiens, UniProt P32519 1-619)
# ELF1, sequence (P32519 whole entry): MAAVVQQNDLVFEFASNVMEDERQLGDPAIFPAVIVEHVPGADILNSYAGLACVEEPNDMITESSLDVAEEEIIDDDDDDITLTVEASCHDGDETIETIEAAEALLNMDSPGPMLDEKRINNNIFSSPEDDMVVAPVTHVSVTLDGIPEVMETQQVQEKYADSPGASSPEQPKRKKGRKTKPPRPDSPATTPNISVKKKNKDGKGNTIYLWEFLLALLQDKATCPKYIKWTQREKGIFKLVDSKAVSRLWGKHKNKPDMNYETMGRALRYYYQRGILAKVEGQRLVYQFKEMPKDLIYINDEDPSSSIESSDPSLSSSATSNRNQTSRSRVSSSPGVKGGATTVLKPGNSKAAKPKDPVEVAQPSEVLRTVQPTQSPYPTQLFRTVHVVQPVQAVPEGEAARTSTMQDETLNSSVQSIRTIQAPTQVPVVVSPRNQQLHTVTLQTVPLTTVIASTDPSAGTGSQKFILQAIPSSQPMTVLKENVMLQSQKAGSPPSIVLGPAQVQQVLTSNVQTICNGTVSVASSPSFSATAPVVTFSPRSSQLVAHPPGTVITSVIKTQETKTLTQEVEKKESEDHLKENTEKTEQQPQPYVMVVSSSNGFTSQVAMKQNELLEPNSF
# How it was run: as §1
# [6] = molecular target: T5, EHF (Homo sapiens, UniProt Q9NZC4 1-300)
# T5 sequence: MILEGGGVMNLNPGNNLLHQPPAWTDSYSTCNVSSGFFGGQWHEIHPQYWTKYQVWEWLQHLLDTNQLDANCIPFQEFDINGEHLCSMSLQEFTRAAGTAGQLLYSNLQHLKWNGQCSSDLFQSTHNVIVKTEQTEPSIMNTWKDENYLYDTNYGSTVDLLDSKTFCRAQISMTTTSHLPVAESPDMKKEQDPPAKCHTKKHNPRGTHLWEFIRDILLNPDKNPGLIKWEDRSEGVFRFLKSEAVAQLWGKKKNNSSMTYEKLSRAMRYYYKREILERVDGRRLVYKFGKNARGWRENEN
# How it was run: as §1
# [7] = molecular target: SPI1 (Homo sapiens, UniProt P17947 1-270)
# How it was run: as §1
# [8] = molecular target: SPIB (Homo sapiens, UniProt Q01892 1-262)
# SPIB, sequence (Q01892 whole entry): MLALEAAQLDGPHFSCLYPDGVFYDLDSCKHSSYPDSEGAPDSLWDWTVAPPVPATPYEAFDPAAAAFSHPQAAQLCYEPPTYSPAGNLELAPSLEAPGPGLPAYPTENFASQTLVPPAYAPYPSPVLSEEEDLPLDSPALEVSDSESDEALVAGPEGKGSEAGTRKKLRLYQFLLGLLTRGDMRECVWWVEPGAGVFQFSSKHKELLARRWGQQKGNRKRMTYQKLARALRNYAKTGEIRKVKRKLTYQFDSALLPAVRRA
# How it was run: as §1
# [9] = molecular target: T6, FEV (Homo sapiens, UniProt Q99581 1-238)
# T6 sequence: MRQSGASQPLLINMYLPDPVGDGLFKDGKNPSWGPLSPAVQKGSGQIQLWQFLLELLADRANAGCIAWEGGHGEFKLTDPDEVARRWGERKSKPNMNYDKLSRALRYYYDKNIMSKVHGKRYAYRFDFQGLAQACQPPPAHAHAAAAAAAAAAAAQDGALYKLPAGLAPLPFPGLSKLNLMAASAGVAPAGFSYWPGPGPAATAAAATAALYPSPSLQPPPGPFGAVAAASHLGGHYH
# How it was run: as §1
# [10] = molecular target: ETV5 (Homo sapiens, UniProt P41161 1-510)
# ETV5, sequence (P41161 whole entry): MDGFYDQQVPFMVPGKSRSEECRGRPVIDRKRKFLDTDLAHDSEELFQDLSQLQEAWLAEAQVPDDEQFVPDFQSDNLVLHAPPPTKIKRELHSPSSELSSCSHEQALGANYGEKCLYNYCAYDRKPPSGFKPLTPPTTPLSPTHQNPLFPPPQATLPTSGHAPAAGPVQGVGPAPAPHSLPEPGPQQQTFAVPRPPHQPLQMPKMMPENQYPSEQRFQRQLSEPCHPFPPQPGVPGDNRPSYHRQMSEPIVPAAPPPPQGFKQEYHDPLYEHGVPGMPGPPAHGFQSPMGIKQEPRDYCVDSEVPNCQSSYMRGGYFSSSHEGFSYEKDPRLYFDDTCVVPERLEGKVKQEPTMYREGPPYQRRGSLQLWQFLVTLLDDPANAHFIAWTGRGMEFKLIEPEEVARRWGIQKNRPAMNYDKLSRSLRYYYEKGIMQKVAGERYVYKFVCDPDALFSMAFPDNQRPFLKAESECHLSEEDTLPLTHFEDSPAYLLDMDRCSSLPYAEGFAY
# How it was run: as §1
sequence,measurement,setting,value
GAAGTC,binding signal,[1],"1.15 fold enrichment (6-mer frequency, TF over GST control)"
same,binding signal,[2],"1.2 fold enrichment (6-mer frequency, TF over GST control)"
same,binding signal,[3],"1.04 fold enrichment (6-mer frequency, TF over GST control)"
same,binding signal,[4],"1.33 fold enrichment (6-mer frequency, TF over GST control)"
same,binding signal,[5],"1.1 fold enrichment (6-mer frequency, TF over GST control)"
same,binding signal,[6],"1.13 fold enrichment (6-mer frequency, TF over GST control)"
same,binding signal,[7],"1.51 fold enrichment (6-mer frequency, TF over GST control)"
same,binding signal,[8],"1.22 fold enrichment (6-mer frequency, TF over GST control)"
same,binding signal,[9],"1.22 fold enrichment (6-mer frequency, TF over GST control)"
same,binding signal,[10],"1.17 fold enrichment (6-mer frequency, TF over GST control)"
